From PubChem
Giardia killer = Giardia lamblia killing; 340,000 compounds, 0.15% hits; activity change, % at 7.66 µM, hits read low; AID 540267; Giardia lamblia trophozoite viability; in the data active = activity change below about -80%; inconclusive = between about -30% and that limit;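 also: parasites exposed to compound for two days anaerobically before the ATP read; % is scaled to controls: 0 for no effect and ±100 for the full control effect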
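Giardia lamblia trophozoites (100 cells/well) were incubated with compounds for 48 h at 37 deg C under anaerobic conditions. Viability was read as ATP content by one-step luminescence after 15-30 min at room temperature.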
a7 integrin act = activates integrin-mediated alleviation for muscular dystrophy; Potency, µM (top dose mostly 38.3 µM), inactives show top-dose activation, usual class: activators; AID 624291; 350,000 compounds, 0.064% hits; alpha7betagal myoblasts, beta-gal FDG fluorescence, 48 h;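 also: potency is read from the fitted curve at half-maximal effect; 100% = response of the positive control SU9516; nearly all actives have a fitted effect of over 60% in size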
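alpha7betagal+/- myoblasts (passage 13, 250/well) treated 48 h at 37C with compounds at 1:260 dilution of DMSO stock. Lysed, then beta-galactosidase activity read as FDG fluorescence (ex 480/em 540) after 30 min, with pre-read for autofluorescence.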
RORg inh = blocks mouse ROR gamma transcriptional activity; Drosophila S2 Gal4-RORgamma UAS-luciferase reporter, 20 h; 310,000 compounds, 5.4% hits; P51450; Potency, µM (top dose mostly 53.6 µM), inactives show at the top dose activity change, negative = inhibition, usual class: inhibitors; also: potency is read from the fitted curve at half-maximal effect; % is scaled to controls: 0 for no effect and ±100 for the full control effect; nearly all actives have a fitted effect of over 60% in size
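Stable Schneider cell line, Gal4 DNA-binding domain fused to ROR gamma, UAS-luciferase. Cmpd 1 hr RT → CuSO4 700 uM final → 20 hr RT → luciferase reagent 10 min → luminescence.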
Gal4-VP16 FLuc = counter-screen for ROR gamma inhibitors: Gal4-VP16 reporter. Drosophila S2 Gal4-VP16 UAS-luciferase, luminescence, 20 h. Potency, µM (series often up to 53.6 µM), for inactives: at the highest dose activity, negative = inhibition, usual class: inhibitors. 310,000 compounds, 3.5% hits. AID 2546;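 also: Gal4-VP16 expression switched on by copper sulfate through the metallothionein promoter; potency is read from the fitted curve at half-maximal effect; % is scaled to controls: 0 for no effect and ±100 for the full control effect; nearly all actives have a fitted effect of over 50% in size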
ERG-DNA inh = blocks human ERG Ets domain binding to DNA; P11308; 370,000 compounds, 0.028% hits; fluorescence polarization, His-ERG Ets domain / labelled DNA; Potency, µM (titrated, usually from 76.9 µM), without a hit: at the top dose FP activity, negative = inhibition, usual class: inhibitors; active = well fitted inhibition curve with a large enough effect in the polarisation, with a control signal flat; inconclusive = small, poorly fitted or top-dose-only effect, or effect the other way, or a change in a side signal; inactive = no such curve, though single readings can be large or run the other way; the % refers to the polarisation;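 also: polarization taken with two DNA probes labelled with fluorescein and Texas red; potency is read from the fitted curve at half-maximal effect; % of control where 0% means no effect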
Target sequence (P11308 whole entry, looked up, the tested form may be a part): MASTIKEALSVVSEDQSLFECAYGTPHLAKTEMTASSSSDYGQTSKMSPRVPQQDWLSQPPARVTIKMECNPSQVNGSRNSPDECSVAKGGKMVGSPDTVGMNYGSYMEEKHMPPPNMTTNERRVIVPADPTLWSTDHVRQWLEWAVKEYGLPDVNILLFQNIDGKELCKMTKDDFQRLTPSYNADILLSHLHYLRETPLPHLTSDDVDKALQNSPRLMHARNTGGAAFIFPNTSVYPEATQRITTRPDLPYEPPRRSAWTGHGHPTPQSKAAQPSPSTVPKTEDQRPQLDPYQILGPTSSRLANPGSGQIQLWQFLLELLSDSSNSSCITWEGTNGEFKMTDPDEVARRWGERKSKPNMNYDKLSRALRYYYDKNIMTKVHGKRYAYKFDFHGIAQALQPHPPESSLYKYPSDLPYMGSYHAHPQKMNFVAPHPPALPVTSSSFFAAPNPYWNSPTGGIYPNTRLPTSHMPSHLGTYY
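His-tagged ERG Ets domain (1 uM in the protein solution; 300mM KCl, 50mM Tris-HCl, 1mM EDTA, 1mM DTT, pH 7.5) received compound, then a probe mix of 5 nM fluorescein-DNA and 100nM Texas-615-DNA. Fluorescence polarization was read for both dyes.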
An asterisk follows results filed as active; u = inconclusive; x = no result given; [ ] = another dose, or the depositor's remark. Shown is part of a subset that was picked to be rich in hits. Unless noted, calls follow the shape of the dose curve; as a rule, active = well fitted curve in the direction sought with a large enough effect; inconclusive = small, poorly fitted or top-dose-only effect, or another doubt; inactive = no such curve, though single readings can be large; an effect the other way counts as inactive or inconclusive.

SMILES | Giardia killer | a7 integrin act | RORg inh | Gal4-VP16 FLuc | ERG-DNA inh
O=C(Nc1ccc(N2CCCC2)c(Cl)c1)c1ccc2c(c1)OCCO2 | -19 | 3% | x | x | 6%
CC(=O)Nc1ccc(NC(=O)COC(=O)/C(=C/c2ccccc2)n2nnnc2C)cc1 | 5 | -14% | 16µM* | u | 9%
Cc1cc2ccccc2c(=O)n1CC(=O)NCC(=O)N(C)C1CCCCC1 | -22 | -4% | 0% | -1% | 1%
CC(=O)Nc1cccc(NC(=O)CSc2nc3c(c(=O)n(C)c(=O)n3C)n2C)c1 | 6 | -10% | -5% | -9% | 6%
CCn1c(=O)c(C(=O)NCc2ccccc2)c(O)c2ccccc21 | 3 | 24% | u | 16µM* | 1%
O=c1c(-c2cc(F)cc(F)c2)nc2cnc(N3CCOCC3)nc2n1Cc1ccc(F)cc1 | x | x | 17% | -2% | x
COc1ccc(C(=O)N/N=C(\N)c2cc3ccccc3oc2=O)cc1 | 5 | 4% | 0.89µM* | u | 2%
COc1ccc(/C=C2\SC(=S)N(CCC(=O)Nc3cccc(O)c3)C2=O)cc1 | 3 | -27% | u | -25% | 19%
Cc1ccc(C)c(N2CCN(S(=O)(=O)c3ccc(-c4cnc(C5CC5)o4)cc3)CC2)c1 | x | x | x | x | 1%
Cc1ccccc1NCC(=O)c1ccc(Br)cc1 | -8 | 3% | 16% | -15% | -1%
[O-][n+]1cccc2c(Br)cc(Br)c(O)c21 | -6 | u | 0.56µM* | 0.71µM* | -27%
CC(=O)N1CCc2cc(S(=O)(=O)N3CCc4ccccc43)ccc21 | 5 | -37% | u | 13µM* | -2%
CCn1ncc(CN2CCC(Oc3cc(C(=O)NC4CC4)ccc3OC)CC2)c1C | 20 | 5% | -28% | 5% | 3%
O=C(C1CC1)N(CCc1ccccc1)Cc1nc2ccccc2c(=O)[nH]1 | 10 | -4% | u | -27% | -9%
Cc1ccc(C(C[N+](=O)[O-])c2c(-c3ccccc3O)[nH][nH]c2=O)cc1 (stereo not drawn) | -15 | -74% | 5µM* | 11µM* | -3%
Cc1ccccc1N1C(=O)c2cccc3c(N(C)CCO)ccc(c23)C1=O | 1 | 2% | 11µM* | -2% | x
CC1=NN(C(=O)COc2ccc(C)c(C)c2)C(O)(c2ccccc2)C1 (stereo not drawn) | -1 | -1% | 10µM* | 11µM* | -2%
Nc1nc(=S)[nH]c2c1C1(CCCCC1)Cc1ccccc1-2 | 0 | 1% | 2.2µM* | 4µM* | -14%
Cc1ccc(NC(=S)Nc2cccc3cnccc23)c(C)c1 | -2 | 1% | 16µM* | -26% | -7%
O=C(c1cc(-c2ccc(Cl)cc2)on1)N(Cc1cccc(F)c1)Cc1ccco1 | x | x | x | x | -5%
O=C(CCCCn1c(=O)c2ccccc2n(Cc2cccc(Cl)c2)c1=O)NCc1ccc2c(c1)OCO2 | x | x | x | x | 2%
Cc1cc(C)nc(Nc2ncc(O)n2-c2ccc(C)c(Cl)c2)n1 | 12 | -24% | 11µM* | u | 3%
CSCC[C@H](NC(=O)c1nn(C)c(=O)c2ccccc12)c1nc2ccccc2[nH]1 | 8 | -1% | 21% | 3% | x
COc1ccc(NC(=S)Nc2cccc(Cl)c2Cl)cc1OC | -3 | -14% | -37% | 1% | -3%
COC/C=C/C1=CC2=CC(=O)C(C)(OC(=O)c3ccc(Cl)nc3)C(=O)C2=CO1 (stereo not drawn) | x | x | 15% | 10% | x
SMILES | Giardia killer | a7 integrin act | RORg inh | Gal4-VP16 FLuc | ERG-DNA inh
S=C(NCc1ccc(Cl)cc1)Nc1ccccc1Cl | 7 | -23% | 13µM* | u | -6%
S=C(NCc1ccc(Cl)c(Cl)c1)Nc1ccc2c(c1)OCO2 | -12 | 10% | 11µM* | u | x
C[C@@H]1[C@H](C)CC[C@@]2(C(=O)O[C@H]3O[C@@H](CO[C@H]4O[C@@H](CO)[C@@H](O[C@H]5O[C@@H](C)[C@@H](O)[C@@H](O)[C@@H]5O)[C@@H](O)[C@@H]4O)[C@@H](O)[C@@H](O)[C@@H]3O)CC[C@]3(C)C(=CC[C@H]4[C@@]5(C)C[C@@H](O)[C@@H](O)[C@](C)(CO)[C@@H]5CC[C@@]43C)[C@@H]12 | x | x | -16%[16.9 µM] | 4%[17 µM] | x
S=c1[nH]c2cc(-c3ccccc3)ccc2o1 | -4 | u | 10µM* | 13µM* | 2%
CC1CCCCC1NC(=O)C1CCC(CNS(=O)(=O)c2cccc3cccnc23)CC1 (stereo not drawn) | -3 | -2% | 26% | 21% | 1%
COc1cccc(C2NC(C(=O)O)CCC2C)c1 (stereo not drawn) | x | x | -4%[10 µM] | -10%[10 µM] | x
O=C(Nc1ccc(O)c(-c2nc3ccccc3o2)c1)c1ccc(Br)cc1 | x | x | x | x | -1%
CCCCc1ccc(NC(=S)Nc2ccc(Cl)c(S(=O)(=O)N(C)C)c2)cc1 | 15 | -38% | 11µM* | u | 10%
